What all share (experiment): peptide microarray binding signal (635 nm), min-max normalized on array (fraction of array maximum); higher = stronger binding
For test [1], the target named is T1, HaloTag-ATRX ADD domain (163-292).
T1 chain: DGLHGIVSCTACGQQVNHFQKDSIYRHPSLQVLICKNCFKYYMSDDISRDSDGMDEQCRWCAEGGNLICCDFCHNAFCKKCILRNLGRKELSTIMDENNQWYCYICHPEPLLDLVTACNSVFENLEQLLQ
In short, it runs like this: (§1)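 Triplicate spots of histone 13-mer peptide–cellulose conjugates with a Cy3 tracer were printed on nitrocellulose and probed for 1 h at 4°C with biotin-labelled HaloTag reader fusions (10 nM to 1 μM) plus streptavidin-Alexa Fluor 647 or rabbit histone antibodies (1:10,000 to 1:2,000) plus anti-rabbit Alexa 647. An Axon GenePix 4000B read the 635 nm channel. Binding signal is the spot-triplicate mean intensity after min-max scaling within each library.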

The target in test [2] is HaloTag-ING2 PHD (mouse Ing2 200-280). In short, it runs like this: as §1
Test [3] has as its target anti-H3K4me3 antibody ab8580. In short, it runs like this: as §1
The target of test [4] is anti-H3K9me3 antibody ab8898. In short, it runs like this: as §1
The mark [5] stands for this setting: peptide region: Unmod H4 variant, binder concentration: 50 nM.
Setting [6] is: peptide region: Unmod H4 variant, binder concentration: 500 nM.
[7] abbreviates: peptide region: Unmod H4 variant, binder concentration: 10 nM.
[8] abbreviates: peptide region: Unmod H4 variant, binder concentration: 100 nM.
The mark [9] stands for this setting: peptide region: Unmod H4 variant, binder concentration: 1:2,000 dilution.
[10] abbreviates: peptide region: Unmod H4 variant, binder concentration: 1:10,000 dilution.
Where [11] appears, read: peptide region: Unmod H3 variant, binder concentration: 50 nM.
Setting [12] is: peptide region: Unmod H3 variant, binder concentration: 500 nM.
Setting [13] is: peptide region: Unmod H3 variant, binder concentration: 10 nM.
[14] abbreviates: peptide region: Unmod H3 variant, binder concentration: 100 nM.
Setting [15] is: peptide region: Unmod H3 variant, binder concentration: 1:2,000 dilution.
Setting [16] is: peptide region: Unmod H3 variant, binder concentration: 1:10,000 dilution.

± gives the standard deviation.

Consider VLRDNIQGITKPA [Unmod H4 variant V L R D N I Q G I T K P A], for which the “peptide microarray binding signal” value in test [1] (setting [5]) was determined as 0.0154 ± 0.00068; in test [1] (setting [6]), 0.0293 ± 0.0022; in test [2] (setting [7]), 0.0201 ± 0.00092; in test [2] (setting [8]), 0.0672 ± 0.0023; in test [3] (setting [9]) it was 0.0064 ± 0.00045; in test [3] (setting [10]) it was 0.0089 ± 0.0011. For the same molecule, the “peptide microarray binding signal” value amounted to 0.00264 ± 0.00015 in test [4] (setting [9]) and 0.00323 ± 9.4e-05 in test [4] (setting [10]).

For TYTEHAKRKTVTA [Unmod H4 variant T Y T E H A K R K T V T A], the “peptide microarray binding signal” value amounted to 0.0167 ± 0.0088 in test [1] (setting [5]); 0.0332 ± 0.0014 in test [1] (setting [6]); 0.00901 ± 0.00035 in test [2] (setting [7]); 0.0293 ± 0.0034 in test [2] (setting [8]); 0.00155 ± 0.00011 in test [3] (setting [9]); 0.0024 ± 0.00014 in test [3] (setting [10]). Besides, the “peptide microarray binding signal” value in test [4] (setting [9]) was found to be 0.00104 ± 3.8e-05; in test [4] (setting [10]), 0.00202 ± 8.6e-05.

As for KRHRKVLRDNIQG [Unmod H4 variant K R H R K V L R D N I Q G], the “peptide microarray binding signal” value in test [1] (setting [5]) was found to be 0.00636 ± 0.00015; in test [1] (setting [6]), 0.0147 ± 0.00085; in test [2] (setting [7]), 0.00549 ± 9.7e-05; in test [2] (setting [8]), 0.0208 ± 0.0048; in test [3] (setting [9]), 0.000774 ± 7e-06; in test [3] (setting [10]) it was 0.00114 ± 1.2e-05. Also, the “peptide microarray binding signal” value came out at 0.000604 ± 4.7e-05 in test [4] (setting [9]) and 0.00104 ± 2.8e-05 in test [4] (setting [10]).

For GGKGLGKGGAKRH [Unmod H4 variant G G K G L G K G G A K R H], the “peptide microarray binding signal” value came out at 0.00373 ± 6.8e-05 in test [1] (setting [5]); 0.011 ± 0.0003 in test [1] (setting [6]); 0.0132 ± 0.0071 in test [2] (setting [7]); 0.0147 ± 0.00057 in test [2] (setting [8]); 0.000547 ± 1.1e-05 in test [3] (setting [9]); 0.00114 ± 2.3e-05 in test [3] (setting [10]). For the same molecule, the “peptide microarray binding signal” value was determined as 0.0003775 ± 3.7e-06 in test [4] (setting [9]) and 0.00075 ± 7.9e-06 in test [4] (setting [10]).

As for GKGGAKRHRKVLR [Unmod H4 variant G K G G A K R H R K V L R], the “peptide microarray binding signal” value is 0.00508 ± 0.0001 in test [1] (setting [5]); 0.0113 ± 0.00031 in test [1] (setting [6]); 0.00292 ± 0.00011 in test [2] (setting [7]); 0.00836 ± 0.00085 in test [2] (setting [8]); 0.000472 ± 9.3e-06 in test [3] (setting [9]); 0.000856 ± 1.8e-05 in test [3] (setting [10]). Also, the results for the “peptide microarray binding signal” value in test [4] (setting [9]) and in test [4] (setting [10]) were 0.000302 ± 3.1e-06 and 0.00075 ± 7.9e-06, respectively.

Consider SGRGKGGKGLGKG [Unmod H4 variant S G R G K G G K G L G K G], for which the “peptide microarray binding signal” value was 0.00426 ± 0.00016 in test [1] (setting [5]); 0.009 ± 0.00081 in test [1] (setting [6]); 0.00412 ± 0.00013 in test [2] (setting [7]); 0.0136 ± 0.0012 in test [2] (setting [8]); 0.000831 ± 3.2e-05 in test [3] (setting [9]); 0.00108 ± 1.9e-05 in test [3] (setting [10]). Further, the “peptide microarray binding signal” value in test [4] (setting [9]) amounted to 0.000438 ± 8.5e-06; in test [4] (setting [10]) it was 0.000692 ± 7.3e-06.

IQGITKPAIRRLA [Unmod H4 variant I Q G I T K P A I R R L A]: the “peptide microarray binding signal” value in test [1] (setting [5]) worked out at 0.0496 ± 0.0034; in test [1] (setting [6]), 0.0842 ± 0.0024; in test [2] (setting [7]), 0.0565 ± 0.0092; in test [2] (setting [8]), 0.119 ± 0.019; in test [3] (setting [9]), 0.0125 ± 0.0012; in test [3] (setting [10]), 0.0159 ± 0.0013. The results for the “peptide microarray binding signal” value in test [4] (setting [9]) and in test [4] (setting [10]) were 0.00663 ± 0.00078 and 0.00957 ± 0.00076, respectively.

Regarding ISGLIYEETRGVL [Unmod H4 variant I S G L I Y E E T R G V L], the “peptide microarray binding signal” value is 0.00266 ± 3.1e-05 in test [1] (setting [5]); 0.00776 ± 0.0036 in test [1] (setting [6]); 0.00233 ± 7.4e-05 in test [2] (setting [7]); 0.00319 ± 0.00013 in test [2] (setting [8]); 0.00109 ± 5.1e-05 in test [3] (setting [9]); 0.00114 ± 1.2e-05 in test [3] (setting [10]). Also, the “peptide microarray binding signal” value in test [4] (setting [9]) came out at 0.0004228 ± 4.1e-06; in test [4] (setting [10]), 0.000807 ± 1.5e-05.

With GVLKVFLENVIRD [Unmod H4 variant G V L K V F L E N V I R D], the “peptide microarray binding signal” value in test [1] (setting [5]) was found to be 0.00223 ± 6.3e-05; in test [1] (setting [6]) it was 0.00281 ± 0.00014; in test [2] (setting [7]), 0.00388 ± 0.00015; in test [2] (setting [8]), 0.00269 ± 6.7e-05; in test [3] (setting [9]), 0.00174 ± 0.00026; in test [3] (setting [10]) it was 0.00097 ± 2e-05. For the same molecule, the “peptide microarray binding signal” value worked out at 0.00125 ± 0.00016 in test [4] (setting [9]) and 0.00098 in test [4] (setting [10]).

On to FLENVIRDAVTYT [Unmod H4 variant F L E N V I R D A V T Y T], for which the “peptide microarray binding signal” value in test [1] (setting [5]) came to 0.0144 ± 0.0008; in test [1] (setting [6]) it was 0.0404 ± 0.01; in test [2] (setting [7]), 0.00901 ± 0.0012; in test [2] (setting [8]), 0.0294 ± 0.011; in test [3] (setting [9]) it was 0.00381 ± 0.00074; in test [3] (setting [10]) it was 0.00519 ± 0.00068. In addition, the “peptide microarray binding signal” value was found to be 0.00331 ± 0.00056 in test [4] (setting [9]) and 0.0034 ± 0.00025 in test [4] (setting [10]).

In the case of RVTIMPKDIQLAR [Unmod H3 variant R V T I M P K D I Q L A R], the “peptide microarray binding signal” value in test [1] (setting [11]) came out at 0.00552 ± 9e-05; in test [1] (setting [12]), 0.0187 ± 0.001; in test [2] (setting [13]), 0.0177 ± 0.00085; in test [2] (setting [14]), 0.0422 ± 0.0028; in test [3] (setting [15]), 0.00585 ± 0.00079; in test [3] (setting [16]) it was 0.00782 ± 0.00068. Besides, the “peptide microarray binding signal” value in test [4] (setting [15]) is 0.00403 ± 0.00079; in test [4] (setting [16]), 0.00375 ± 0.00014.

For AKRKTVTAMDVVY [Unmod H4 variant A K R K T V T A M D V V Y], the “peptide microarray binding signal” value in test [1] (setting [5]) is 0.00693 ± 0.00037; in test [1] (setting [6]), 0.0206 ± 0.0015; in test [2] (setting [7]) it was 0.00609 ± 0.00018; in test [2] (setting [8]), 0.0129 ± 0.0003; in test [3] (setting [9]), 0.00104 ± 3.5e-05; in test [3] (setting [10]), 0.001484 ± 1.4e-05. Moreover, the “peptide microarray binding signal” value came to 0.000604 ± 2e-05 in test [4] (setting [9]) and 0.00104 ± 1.1e-05 in test [4] (setting [10]).

As for YEETRGVLKVFLE [Unmod H4 variant Y E E T R G V L K V F L E], the “peptide microarray binding signal” value worked out at 0.00188 ± 2.3e-05 in test [1] (setting [5]); 0.00157 in test [1] (setting [6]); 0.00197 ± 3e-05 in test [2] (setting [7]); 0.001913 ± 1.9e-05 in test [2] (setting [8]); 0.00123 ± 0.00021 in test [3] (setting [9]); 0.000742 in test [3] (setting [10]). Moreover, the “peptide microarray binding signal” value turned out to be 0.000287 ± 2.9e-06 in test [4] (setting [9]) and 0.000807 ± 2.5e-05 in test [4] (setting [10]).

On to GGVKRISGLIYEE [Unmod H4 variant G G V K R I S G L I Y E E], for which the “peptide microarray binding signal” value in test [1] (setting [5]) came out at 0.00323 ± 0.00011; in test [1] (setting [6]), 0.0107 ± 0.006; in test [2] (setting [7]), 0.00507 ± 0.0008; in test [2] (setting [8]), 0.0272 ± 0.027; in test [3] (setting [9]) it was 0.000755 ± 7e-05; in test [3] (setting [10]), 0.00126 ± 5.7e-05. Moreover, the “peptide microarray binding signal” value in test [4] (setting [9]) was determined as 0.000664 ± 7.4e-05; in test [4] (setting [10]), 0.000923 ± 3.4e-05.

As to AIHAKRVTIMPKD [Unmod H3 variant A I H A K R V T I M P K D], the “peptide microarray binding signal” value in test [1] (setting [11]) is 0.00414 ± 0.00014; in test [1] (setting [12]), 0.0132 ± 0.00021; in test [2] (setting [13]), 0.00507 ± 0.00019; in test [2] (setting [14]), 0.0196 ± 0.0021; in test [3] (setting [15]) it was 0.000849 ± 2.3e-05; in test [3] (setting [16]), 0.00211. Moreover, the “peptide microarray binding signal” value came out at 0.000513 ± 1.3e-05 in test [4] (setting [15]) and 0.000692 ± 7.3e-06 in test [4] (setting [16]).

Take IRDAVTYTEHAKR [Unmod H4 variant I R D A V T Y T E H A K R]: the “peptide microarray binding signal” value is 0.0385 ± 0.0035 in test [1] (setting [5]); 0.0711 ± 0.01 in test [1] (setting [6]); 0.0251 ± 0.0019 in test [2] (setting [7]); 0.0444 ± 0.0047 in test [2] (setting [8]); 0.00429 ± 0.00052 in test [3] (setting [9]); 0.00913 ± 0.0018 in test [3] (setting [10]). The “peptide microarray binding signal” value was found to be 0.00497 ± 9e-05 in test [4] (setting [9]) and 0.00577 ± 8e-05 in test [4] (setting [10]).

The record behind these values is the supplement of paper PMC4022240.
